Laboratory results published in PMC9911399, “Two distinct binding modes provide the RNA-binding protein RbFox with extraordinary sequence specificity”.
Where a chain is given by its changes, count along the chain named. In all, about 16,000 sequences were measured (“ka relative to ugcaugu”: median about 0.0091, highest 2% from about 0.032 on). The entries come from a sample that favours the highest values as a whole.

T1: RBFOX1 RRM (Homo sapiens, UniProt Q9NWB1 109-208)
T1 sequence: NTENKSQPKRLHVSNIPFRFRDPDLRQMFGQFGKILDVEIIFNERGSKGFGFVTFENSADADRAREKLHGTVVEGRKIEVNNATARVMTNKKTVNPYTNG

B1: UGACAAG (DNA:RNA)
RNA: GGGAGACCGGAAUUCAGAUUGUCCUGACAAGUUAAAUCCCGUCGUAGCCACCA
DNA 1: CAATCTGAATTCCGGTCTCCC
DNA 2: TGGTGGCTACGACGGGATT
B2: ACGCUGG (DNA:RNA)
RNA: B1 RNA with U25A, G26C, A27G, A29U, A30G
DNA 1: CAATCTGAATTCCGGTCTCCC
DNA 2: TGGTGGCTACGACGGGATT
B3: UGGCAAU (DNA:RNA)
RNA: B1 RNA with A27G, G31U
DNA 1: CAATCTGAATTCCGGTCTCCC
DNA 2: TGGTGGCTACGACGGGATT
B4: CACCCCG (DNA:RNA)
RNA: B1 RNA with U25C, G26A, A27C, A29C, A30C
DNA 1: CAATCTGAATTCCGGTCTCCC
DNA 2: TGGTGGCTACGACGGGATT
B5: CUUGCCC (DNA:RNA)
RNA: GGGAGACCGGAAUUCAGAUUGUCCCUUGCCCUUAAAUCCCGUCGUAGCCACCA
DNA 1: CAATCTGAATTCCGGTCTCCC
DNA 2: TGGTGGCTACGACGGGATT
B6: CAAUCGU (DNA:RNA)
RNA: B5 RNA with U26A, U27A, G28U, C30G, C31U
DNA 1: CAATCTGAATTCCGGTCTCCC
DNA 2: TGGTGGCTACGACGGGATT
B7: ACUUACA (DNA:RNA)
RNA: B5 RNA with C25A, U26C, G28U, C29A, C31A
DNA 1: CAATCTGAATTCCGGTCTCCC
DNA 2: TGGTGGCTACGACGGGATT
B8: CACUUGG (DNA:RNA)
RNA: B5 RNA with U26A, U27C, G28U, C29U, C30G, C31G
DNA 1: CAATCTGAATTCCGGTCTCCC
DNA 2: TGGTGGCTACGACGGGATT
B9: CGUAAUG (DNA:RNA)
RNA: B1 RNA with U25C, A27U, C28A, A30U
DNA 1: CAATCTGAATTCCGGTCTCCC
DNA 2: TGGTGGCTACGACGGGATT
B10: CGUCCGU (DNA:RNA)
RNA: B5 RNA with U26G, G28C, C30G, C31U
DNA 1: CAATCTGAATTCCGGTCTCCC
DNA 2: TGGTGGCTACGACGGGATT
B11: GUAAUGU (DNA:RNA)
RNA: B5 RNA with C25G, U27A, G28A, C29U, C30G, C31U
DNA 1: CAATCTGAATTCCGGTCTCCC
DNA 2: TGGTGGCTACGACGGGATT
B12: CGGAAUG (DNA:RNA)
RNA: B1 RNA with U25C, A27G, C28A, A30U
DNA 1: CAATCTGAATTCCGGTCTCCC
DNA 2: TGGTGGCTACGACGGGATT
B13: AGGAAUG (DNA:RNA)
RNA: B1 RNA with U25A, A27G, C28A, A30U
DNA 1: CAATCTGAATTCCGGTCTCCC
DNA 2: TGGTGGCTACGACGGGATT
B14: AGGAUUG (DNA:RNA)
RNA: B1 RNA with U25A, A27G, C28A, A29U, A30U
DNA 1: CAATCTGAATTCCGGTCTCCC
DNA 2: TGGTGGCTACGACGGGATT
B15: UCGAAUC (DNA:RNA)
RNA: B1 RNA with G26C, A27G, C28A, A30U, G31C
DNA 1: CAATCTGAATTCCGGTCTCCC
DNA 2: TGGTGGCTACGACGGGATT
B16: GUAAAUG (DNA:RNA)
RNA: B1 RNA with U25G, G26U, C28A, A30U
DNA 1: CAATCTGAATTCCGGTCTCCC
DNA 2: TGGTGGCTACGACGGGATT
B17: UCGAAUG (DNA:RNA)
RNA: B1 RNA with G26C, A27G, C28A, A30U
DNA 1: CAATCTGAATTCCGGTCTCCC
DNA 2: TGGTGGCTACGACGGGATT
B18: UCGAUUG (DNA:RNA)
RNA: B1 RNA with G26C, A27G, C28A, A29U, A30U
DNA 1: CAATCTGAATTCCGGTCTCCC
DNA 2: TGGTGGCTACGACGGGATT
B19: GGAAUGU (DNA:RNA)
RNA: B1 RNA with U25G, C28A, A29U, A30G, G31U
DNA 1: CAATCTGAATTCCGGTCTCCC
DNA 2: TGGTGGCTACGACGGGATT
B20: AGGAAUC (DNA:RNA)
RNA: B1 RNA with U25A, A27G, C28A, A30U, G31C
DNA 1: CAATCTGAATTCCGGTCTCCC
DNA 2: TGGTGGCTACGACGGGATT

These binders were tested against T1, RBFOX1 RRM (assay: EMSA; HiTS-Eq, 1 nM pool, 10 min; buffer printed only for the single-RNA assays: 10 mM Tris pH 7.5, 150 mM NaCl, 3.4 mM EDTA, 0.001% NP-40, 30 C). Details: tags: His6 N-terminal (pET28a); label: 5' 32P.
Summary of the method: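 Relative association constants, normalised to the cognate motif, were derived by comparing read counts of each RNA species with those of the control reaction. The RNA sequenced was the free fraction, separated by 8% native PAGE after a 10 min equilibration in 50 µL of 1 nM 5′-radiolabelled RNA (7 randomized nucleotides) with increasing concentrations of purified wild-type or mutant RbFox RRM.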

Binder | binding signal
B1 | 0.0143 KA relative to UGCAUGU
B2 | 0.0175 KA relative to UGCAUGU
B3 | 0.0132 KA relative to UGCAUGU
B4 | 0.002 KA relative to UGCAUGU
B5 | 0.00752 KA relative to UGCAUGU
B6 | 0.00595 KA relative to UGCAUGU
B7 | 0.00166 KA relative to UGCAUGU
B8 | 0.0107 KA relative to UGCAUGU
B9 | 0.0127 KA relative to UGCAUGU
B10 | 0.0125 KA relative to UGCAUGU
B11 | 0.0122 KA relative to UGCAUGU
B12 | 0.0596 KA relative to UGCAUGU
B13 | 0.0471 KA relative to UGCAUGU
B14 | 0.0293 KA relative to UGCAUGU
B15 | 0.0109 KA relative to UGCAUGU
B16 | 0.00894 KA relative to UGCAUGU
B17 | 0.0323 KA relative to UGCAUGU
B18 | 0.0206 KA relative to UGCAUGU
B19 | 0.0563 KA relative to UGCAUGU
B20 | 0.0141 KA relative to UGCAUGU
